Experimental data reported in PubChem BioAssay (EPA / NIEHS).
Active and inactive are the calls of the source. How the source made its calls: active means hit-call score of the fitted dose curve at least 0.9, where 1 is the maximum; inactive means score below 0.9.

These molecules were tested against Hypoxia-inducible factor 1-alpha (Homo sapiens) (UniProt Q16665) (assay: ATG_HIF1a_CIS: Attagene CIS-FACTORIAL HepG2 Assay for human Hypoxia Inducible Factor 1 (HIF1A) (AID 2282951)). Settings: HepG2 Attagene cis-factorial HIF1a reporter transcription; actives raise or lower the signal.
Hypoxia-inducible factor 1-alpha (Homo sapiens), sequence (Q16665 whole entry, looked up): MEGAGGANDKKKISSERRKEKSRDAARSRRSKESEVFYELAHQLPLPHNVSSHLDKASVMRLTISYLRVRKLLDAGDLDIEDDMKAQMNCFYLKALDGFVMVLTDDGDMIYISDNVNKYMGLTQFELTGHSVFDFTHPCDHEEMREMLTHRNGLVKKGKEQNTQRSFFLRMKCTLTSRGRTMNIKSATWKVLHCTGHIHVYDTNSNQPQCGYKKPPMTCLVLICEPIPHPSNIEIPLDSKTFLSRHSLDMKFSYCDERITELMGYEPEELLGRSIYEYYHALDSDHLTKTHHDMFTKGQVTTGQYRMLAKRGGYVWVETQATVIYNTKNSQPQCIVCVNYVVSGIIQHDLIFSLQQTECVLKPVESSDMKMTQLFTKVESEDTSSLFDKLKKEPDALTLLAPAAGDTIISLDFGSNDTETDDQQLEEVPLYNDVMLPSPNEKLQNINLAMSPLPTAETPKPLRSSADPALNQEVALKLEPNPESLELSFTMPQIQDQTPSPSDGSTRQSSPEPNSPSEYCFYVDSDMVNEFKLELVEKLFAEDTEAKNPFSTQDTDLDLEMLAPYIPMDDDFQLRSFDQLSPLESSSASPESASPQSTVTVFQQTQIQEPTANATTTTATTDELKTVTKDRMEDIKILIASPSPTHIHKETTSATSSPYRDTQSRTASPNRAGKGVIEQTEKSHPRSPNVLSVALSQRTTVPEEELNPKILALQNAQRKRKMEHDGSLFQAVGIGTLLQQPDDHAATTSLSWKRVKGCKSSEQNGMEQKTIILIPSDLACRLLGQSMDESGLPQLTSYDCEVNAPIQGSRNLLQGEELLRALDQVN
Description: ATG_CIS is a cell-based, multiplexed-readout assay that uses HepG2, a human liver cell line, with measurements taken at 24 hours after chemical dosing in a 24-well plate.ATG_HIF1a_CIS is one of 52 assay component(s) measured or calculated from the ATG_CIS assay. It is designed to make measurements of mRNA induction, a form of inducible reporter, as detected with fluorescence intensity signals by Reverse transcription polymerase chain reaction (RT-PCR) and Capillary electrophoresis technology.Data from the assay component ATG_HIF1a_CIS was analyzed into 1 assay endpoint. This assay endpoint, ATG_HIF1a_CIS, was analyzed with bidirectional fitting relative to DMSO as the negative control and baseline of activity. Using a type of inducible reporter, measures of mRNA for gain or loss-of-signal activity can be used to understand the reporter gene at the transcription factor-level as they relate to the gene HIF1A. Furthermore, this assay endpoint can be referred to as a primary readout, because this assay has produced multiple assay endpoints where this one serves a reporter gene function. To generalize the intended target to other relatable targets, this assay endpoint is annotated to the dna binding intended target family, where the subfamily is basic helix-loop-helix protein.
Human liver HepG2 cells are transiently transfected with multiple reporter transcription units (MRTUs) in 6-well plates using FuGene 6 reagent (Roche; 3 ml FuGene/1 mg DNA). The MRTU constructs are regulated by a cis-regulating element (promoter). […] A major difference between the CIS and TRANS system is that in CIS activities of endogenous TFs are measured, whereas the TRANS assay evaluates changes in activities of exogenous, chimeric NR-Gal4 proteins. […] At the end of 24 hour incubation, total RNA was isolated using TriZol reagent (Invitrogen). The isolated RNA is then reverse-transcribed using oligo(dT) primer and Mo-MLV reverse transcriptase (Invitrogen) with DNAse I (Ambion) treatment for 30 min. The one-tenth of the produced cDNA was amplified by PCR using Taq DNA polymerase (Invitrogen) and two reporter sequence-specific primers. The PCR products were fluorescently labeled by primer extension with 6-arboxyfluorescein (6-FAM) 5'-labeled reporter sequence-specific primer (2 min at 95 C, 20 s at 68 C and 10 min at 72 C) and these products were digested with 5U of HpaI (New England Biolabs) for 2h at 37 C. The fragments were purified using Qiaquick PCR columns (Qiagen), analyzed on an ABI 3130xL genetic analyzer (Applied Biosystems) with peak positions identified by using a set of X-rhodamine (ROX)-labeled MapMarker1000 molecular weight standards (BioVentures). The raw capillary electrophoresis data was processed using Attagraph software (Attagene).
In the case of `CCCCCCCCCCC`, the outcome is reported as “inactive”. `CCCCCCCC=O` was tested, and the outcome was “inactive”. With `Cc1nc(C)nc(N2C[C@@H](C)N(c3ccnc([C@@H](C)O)n3)[C@@H](C)C2)n1` the outcome was “inactive”. With `Cc1ccccc1Cl` the outcome was “inactive”. In the case of `COc1ccc2c(c1)c(CC(=O)O)c(C)n2C(=O)c1ccc(Cl)cc1`, the outcome is reported as “inactive”. In the case of `C1CCC(SSC2CCCCC2)CC1`, the outcome is reported as “inactive”. With `Cc1c(C(=O)O)c(O)cc2c1C(=O)c1c(O)c([C@@H]3O[C@H](CO)[C@@H](O)[C@H](O)[C@H]3O)c(O)c(O)c1C2=O` the outcome was “inactive”. For `CC(=O)C(C)=CC1C(C)=CCCC1(C)C` (stereo not given), the outcome was “inactive”. `Cc1nc(-c2ccc3c(c2)CCN(CCC2CCC(NC(=O)/C=C/c4ccc(F)cc4)CC2)CC3)no1` (stereo not given) was tested, and the outcome was “inactive”. For `CCCCCCC(=O)OCC`, the outcome was “inactive”. With `Cc1cccc(C)c1O` the outcome was “inactive”. In the case of `CCCCCCCCCCCCCO`, the AC50 is reported as 8.99 µM (active). For `O=C(OCCCCCOC(=O)c1ccccc1)c1ccccc1`, the AC50 was 26.3 µM (active). With `CC=Cc1ccc(O)c(OC)c1` the outcome was “inactive”. For `CCOC(=O)CCC(=O)OCC`, the outcome was “inactive”. For `Clc1cc(Cl)c(Cl)cc1Cl`, the outcome was “inactive”. For `OC[C@@H](O)[C@@H](O)[C@H](O)[C@H](O)CO`, the outcome was “inactive”. For `Nc1ccc2c(c1)C(=O)c1ccccc1C2=O`, the outcome was “inactive”. `CC1=C(/C=C/C(C)=C/C=C/C(C)=C/CO)C(C)(C)CCC1` was tested, and the outcome was “inactive”. `Cc1cc(=O)[nH]c(=S)[nH]1` was tested, and the outcome was “inactive”. `Cc1oc(-c2ccccc2)nc1CCOc1cccc2c1ccn2CCC(=O)O` was tested, and the outcome was “inactive”. `CC(=O)OCCOCCOCCOC(C)=O` was tested, and the AC50 was 39.4 µM (active). With `O=C(N[C@@H](Cc1ccccc1)[C@@H](O)C(=O)N1C[C@@H](O)[C@@H](O)C1)c1cc2cc(Cl)ccc2[nH]1` the outcome was “inactive”. `O=[N+]([O-])C(CO)(CO)CO` was tested, and the outcome was “inactive”. For `CCCCCCOCCO`, the outcome was “inactive”. In the case of `NCC1(Cc2noc(=O)[nH]2)CCCCC1`, the outcome is reported as “inactive”. In the case of `C[Si]1(C)O[Si](C)(C)O[Si](C)(C)O[Si](C)(C)O1`, the outcome is reported as “inactive”. In the case of `C[C@]12C=CC(=O)C=C1CC[C@@H]1[C@@H]2C(=O)C[C@@]2(C)[C@H]1CC[C@]2(O)C(=O)CO`, the outcome is reported as “inactive”. For `CCc1c(C(=O)NN2CCCCC2)nn(-c2ccc(Cl)cc2Cl)c1-c1ccc(Br)cc1`, the AC50 was 0.387 µM (active). With `CC(CO)OC(C)CO` (stereo not given) (tested in a mixture with another compound) the AC50 was 4.72 µM (active). In the case of `CC1(C)NC(=O)NC1=O`, the AC50 is reported as 12 µM (active). For `COC(=O)c1ccc(O)cc1`, the outcome was “inactive”. For `Cc1ccc(C)c(C)c1`, the outcome was “inactive”. For `CC(C)(C)c1cc(O)c(C(C)(C)C)cc1O`, the outcome was “inactive”. In the case of `CCNc1cccc(C)c1`, the AC50 is reported as 60.8 µM (active). With `Cc1ccc(C)c(O)c1C` the outcome was “inactive”. With `C=CCOC(=O)c1ccccc1C(=O)OCC=C` the outcome was “inactive”. `Cc1ccc(N(C)C)cc1` was tested, and the outcome was “inactive”. For `CCCCCCCCCCCCCCCCCC(=O)O`, the outcome was “inactive”. `CC1(C)CC(N=C=O)CC(C)(CN=C=O)C1` (stereo not given) was tested, and the outcome was “inactive”.
